High-throughput results as filed in PubChem BioAssay.
Compounds with a hit are over-represented: about 2.1% of the library has one in this group of screens.
aDG glyco up: increases alpha dystroglycan glycosylation. Pro5-aDG cells, alpha-DG glycosylation AlphaScreen (IIH6); 0% Pro5, 100% B10-LARGE cell signal. activation, % at 10 µM. hit rate 0.22% among 360,000;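 active means activation of at least 8% versus controls, or a plate z-score of at least 8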;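 further: Pro5 are CHO cells carrying HIG-tagged alpha-DG that lacks glycosylation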
Gli-Sufu block: Gli-Sufu pathway antagonism. Sufu-KO-LIGHT fibroblasts, Gli luciferase reporter luminescence. hit rate 0.74% among 340,000. AID 588413. inhibition, % at 5 µM;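 active means inhibition above about 55%, limit read from the data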;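 further: 0% = DMSO-treated cells and 100% = wells with medium but no cells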
GalR3 antagonist: antagonists of human GalR3; O60755; HEK293 GalR3-CNG cAMP membrane potential fluorescence; galR3 body fused to GalR1 C-terminus; inhibition, % at 3 µM; hit rate 0.44% among 360,000; AID 651719;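 active means inhibition above the screen-wide average plus 3 SD, cut at about 13% in these data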;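 further: forskolin and galanin both at EC90 stimulate the cells; cAMP rise reported by CNG channel membrane potential dye signal; 0% = forskolin plus galanin with DMSO and 100% = forskolin alone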
Target sequence (O60755 1-299 limits assumed): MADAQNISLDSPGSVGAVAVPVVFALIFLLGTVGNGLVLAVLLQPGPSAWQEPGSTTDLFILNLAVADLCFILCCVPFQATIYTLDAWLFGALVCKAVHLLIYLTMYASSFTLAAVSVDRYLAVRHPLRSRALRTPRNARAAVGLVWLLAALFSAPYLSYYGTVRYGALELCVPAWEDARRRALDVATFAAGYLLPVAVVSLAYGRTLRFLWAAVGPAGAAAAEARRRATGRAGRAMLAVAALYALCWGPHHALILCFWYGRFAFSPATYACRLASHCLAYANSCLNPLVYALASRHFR
COUP-TFII inh: blocks human COUP-TFII nuclear receptor; inhibition, % at 8.6 µM; hit rate 0.7% among 370,000; HEK293T NGFI-A luciferase reporter, luminescence;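 active means inhibition above a per-plate cutoff, mean inhibition of test wells between control levels plus 3 SD, cut at about 38% in these data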;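 further: cells cotransfected with COUP-TFII expression vector driving the NGFI-A reporter; 0% = median of COUP-TF2 test wells and 100% = reporter-only cells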
HIV Env fusion: blocks HIV Env-driven cell-cell fusion; inhibition, % at 12.3 µM; AID 651610; hit rate 1.1% among 360,000; HeLa-JRFL Env/CEM21 cell fusion, luciferase;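 active means mean replicate inhibition score of at least 50 and every replicate individually at or above 50; inconclusive means only one of the two criteria met; inactive means mean below 50 and not all replicates reaching 50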;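 further: 0% = plate neutral controls and 100% = maraviroc near 300 nM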
Gli antag conf: Gli-SUFU antagonism confirmation, single concentration; shares compounds with Gli-Sufu block; Sufu-KO-LIGHT cells, Gli luciferase reporter, luminescence; inhibition, % at 5 µM; hit rate 40% among 2,500; AID 602428;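 active means mean inhibition at 5 µM reaching about 45%, limit read from the data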;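 further: plate controls were DMSO-treated cells for no effect and wells lacking cells for full effect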
SufuKO cytotox: cytotoxic in Gli-SUFU antagonist counter-screen. Sufu-KO-LIGHT cells cytotoxicity, ATP luminescence. shares compounds with Gli-Sufu block. cytotoxicity, % at 5 µM. AID 651994. hit rate 32% among 2,500;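 active means mean cytotoxicity at 5 µM above about 25%, limit read from the data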;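 further: cells exposed to compound overnight for roughly 16 to 18 hours; plate controls were DMSO wells with cells for no effect and medium without cells for full effect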
Wnt3a counter: Wnt3a reporter inhibition counter-screen | shares compounds with Gli-Sufu block | Wnt-LIGHT cells, Wnt3a-driven luciferase reporter, luminescence | inhibition, % at 6.25 µM | hit rate 20% among 2,500;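 active means mean inhibition above about 25%, limit read from the data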
Starred values were filed as active, the others as inactive; ? = inconclusive; . = not tested or not shown; [ ] = another dose, or the depositor's remark.

SMILES	aDG glyco up	Gli-Sufu block	GalR3 antagonist	COUP-TFII inh	HIV Env fusion	Gli antag conf	SufuKO cytotox	Wnt3a counter
C=CCNC(=O)c1ccccc1NC(=O)C1CCN(S(=O)(=O)c2ccc(SC)cc2)CC1	0	66*	-9	-6	1	10	5	-43
C=CCN(CC=C)S(=O)(=O)c1ccc(NC(=S)NC(=O)Cc2ccc(OC)cc2)cc1	0	69*	-9	11	-22	16	17	24
Cn1cc(CNC(=O)c2cc(COc3ccc4c(c3)CCCC4)on2)cn1	0	4	-2	9	2	.	.	.
C[C@H](CO)N1C[C@H](C)[C@H](CN(C)C(=O)Nc2cccc3ccccc23)Oc2c(NC(=O)Nc3ccc(F)cc3)cccc2C1=O	.	.	.	.	-9[16.7 µM]	.	.	.
C[C@H]1CN([C@@H](C)CO)C(=O)c2cccc(NC(=O)CCCCCC(=O)Nc3ccccc3N)c2O[C@H]1CN(C)S(=O)(=O)c1ccc(Cl)cc1	.	.	.	.	21[16.7 µM]	.	.	.
O=C(CN1CCOCC1)N[C@@H]1CC[C@H](CCNC(=O)Nc2cc(F)ccc2F)O[C@@H]1CO	.	.	.	.	-26[16.7 µM]	.	.	.
CNC(=O)C[C@@H]1CC[C@@H]2[C@H](COc3ccc(NC(=O)NC4CCCC4)cc3C(=O)N2C)O1	.	.	.	.	3[16.7 µM]	.	.	.
CC(C)C#Cc1ccc([C@@H]2[C@@H](CO)N(C(=O)C3CCOCC3)[C@H]2C#N)cc1	.	.	.	.	-17[16.7 µM]	.	.	.
COc1ccc(S(=O)(=O)N(C)C[C@H]2Oc3ccc(NC(=O)NC(C)C)cc3C(=O)N([C@@H](C)CO)C[C@H]2C)cc1	.	.	.	.	-18[16.7 µM]	.	.	.
N#CCSc1nnc(-c2ccc(S(=O)(=O)N3CCOCC3)cc2)n1CC1CCCO1 (configuration not stated)	0	94*	-4	1	-53	30	2	10
Cc1cc(NC(=O)COc2ccccc2C)ccc1NC(=O)c1cccs1	0	51	-8	1	-10	12	0	-48
COc1ccc(S(=O)(=O)N(C)C[C@@H]2OCCCC[C@@H](C)Oc3ccc(NS(=O)(=O)c4ccccc4)cc3C(=O)N([C@@H](C)CO)C[C@@H]2C)cc1	.	.	.	.	-12[16.7 µM]	.	.	.
COc1ccc(-c2cnc3c(c2)CCC3(C#N)C#N)cc1	0	52	4	-17	.	61*	47*	-32
COC(=O)CSc1nc(N)c(C#N)c(-c2ccco2)c1C#N	0	7	0	1	.	.	.	.
COCCN(Cc1cc2cc3c(cc2nc1Cl)OCO3)C(=O)Nc1ccc(OC)cc1	3	55	-5	-2	14	29	-1	-20
COc1ccc(F)cc1CN1CCN(C(=O)CCC(=O)Nc2nnc(C(C)C)s2)CC1	0	96*	0	8	.	13	15	-13
C[C@@H]1CN([C@H](C)CO)C(=O)c2cc(C#CC3CC3)cnc2O[C@H]1CN(C)C(=O)c1ccccc1	.	.	.	.	-40[16.7 µM]	.	.	.
COc1ccccc1NC(=O)CN(c1ccc(C)cc1)S(=O)(=O)c1c(C)n[nH]c1C	0	56*	1	-1	-23	20	5	-25
CN1CCc2c(sc3c2c(=O)n(-c2ccccc2)c2nnc(SCc4ccc(Cl)cc4)n32)C1	0	51	-1	14	.	25	15	-24
NC(=O)c1ccc(N2CCCCC2)c(N2C(=O)C3CC=CCC3C2=O)c1 (configuration not stated)	0	53	-2	-11	-55	21	2	6
COc1cc(C2C(C#N)=C(C)NC3=C2C(=O)c2ccccc23)cc(OC)c1OC (configuration not stated)	0	50	-6	-6	.	58*	55*	14
COc1ccc2[nH]c(C)c(CCNC(=S)Nc3ccccc3C)c2c1	0	69*	-2	3	-11	15	9	-12
Cc1ccc2sc(NC(=O)CN3C(=O)CCC3=O)nc2c1C	0	57*	1	2	-18	17	19	-16
O=C(CCN1C(=O)S/C(=C\c2ccc(Cl)cc2)C1=O)Nc1ccc(C(=O)O)cc1	0	-5	-2	-3	-15	.	.	.
